The structures appear in SMILES notation. About 83,000 compounds went through this panel and 20% of them were active in at least one assay; those are over-represented in the sample as a whole.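 Single-concentration screen, 48 h exposure, 96-well plates. Endpoint: percent growth. Below 10 = active.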 Values without a mark were called inactive. The source made the active and inactive calls.

The first assay deals with SR leukemia. In words: NCI-60 one-dose screen, 48 h (100 = growth as untreated, 0 = no growth, -100 = all killed). Particulars: 10 µM unless noted.
Turning to `CC1=CC[C@@H]2CC[C@]3(C)[C@H](CC[C@@H]4[C@@]5(C)CCCNC(C)(C)[C@@H]5CC[C@]43C)[C@H]2[C@@H]1C`, the growth was 5.05% (active).
Consider `Fc1ccc(C2CC(c3cccc(Nc4ccncc4)c3)=NN2c2ccccc2)cc1` (stereo unspecified), for which the growth is 2.49% (active).
Same read-out and setting: for `Cc1ccc(C(=O)Nc2ccccc2C(=O)N/N=C(\c2ccccc2)c2ccccn2)cc1` the value was 16.8%; for `COc1cc(/C=C/C(=O)c2c(C)oc3nc[nH]c(=O)c23)ccc1O`, 126%.
Consider `CS(=O)(=O)Nc1cc(-c2ccc3ncnc(Nc4ccc5[nH]ncc5c4)c3c2)cnc1Cl`, for which the growth is 63.2%.
For the compound `COc1ccc(-c2ncc(-c3ccccc3)[nH]2)cc1OC`, the growth is 11%.
Still for that read-out and setting: for `O=C1Nc2cc(-c3ccncc3)ccc2/C1=C/c1ccc[nH]1` the value was 15%; for `Nc1c(C(=O)Nc2ccc(Cl)cc2)cc(-c2nc3ccccc3s2)c(=O)n1NS(=O)(=O)c1ccc(Cl)cc1`, 95.2%; for `CCOc1cc(CNc2ccc(N3CCOCC3)c(C(=O)O)c2)ccc1OC`, 94.2%.
Turning to `Cc1ccc(C2CC(c3cccc(Nc4ccncc4)c3)=NN2c2cc(Cl)cc(Cl)c2)cc1` (stereo unspecified), the growth is 1.17% (active).
The same measure, in the same setting: for `COc1ccc(/C(C)=N/NC(=O)CSc2nc3ccccc3c(=O)n2Cc2ccc(S(N)(=O)=O)cc2)c(OC)c1` the value was 95.6%; for `COc1ccc(C(=O)c2cc(C)c(OC)c(C)c2)c(OC)c1N(C(=O)C(Cl)Cl)C(=O)C(Cl)Cl`, 20.7%.
As for `Cc1ccccc1-c1cc(Cc2ccc(F)cc2)c(=O)[nH]n1`, the growth is -21.2% (active).
On the same count and under the same terms, for `CCCC1C(C(=O)OCC)=C(N)Oc2cc(O)ccc21` (stereo unspecified) the value was 90.1%.
Consider `COc1c(Cl)cc(Cl)c2ccc(C=C3C(=O)N(C)C(=O)N(C)C3=O)nc12`, for which the growth was 93.2%.
Same read-out and setting: the figure for `O=C1Nc2ccccc2/C1=N/c1nc(-c2ccc(Cl)cc2)cs1` is 60.1%; for `COC(=O)Nc1nc2ccc(C(=O)c3cccc(I)c3)cc2[nH]1` it is -3.68% (active).
As for `O=C(Nc1ccc(Nc2ncccn2)cc1)NC1C=c2ccccc2=CC1` (stereo unspecified), the growth was 98.1%.
On to `CNC(=O)c1c(NC(=O)c2ccc(C(C)C)cc2)sc2c(CN(C)C)c(O)ccc12`, for which the growth was -9.94% (active).
Same read-out and setting: for `COc1ccc(Cc2nc3cc(OC)c(OC)cc3c(=O)[nH]2)cc1` the value was 36.1%; for `O=C1c2cccnc2C(=O)c2nc3cc(N4CCN(C5CC5)CC4)ccc3nc21`, -10% (active); for `CCOC(=O)N1CCN(CCCCl)CC1`, 97.1%.
On the same count and under the same terms, the figure for `O=C(OCc1nc2nc(Cl)nc(N3CCOCC3)c2[nH]1)n1ccnc1` is -14.2% (active); for `COc1ccc(C(=O)c2cc3c(N)c(C(=O)Nc4cccc(Cl)c4C)sc3nc2C)cc1` it is -27.1% (active); for `O=C(OC(OC(=O)c1cc(Cl)cc(Cl)c1)c1cccc2ccccc12)c1ccccc1` (stereo unspecified) it is 94.5%.
As to `CN(Cc1ccccc1)c1nc(Cl)c(C2CC(c3ccc(Cl)cc3)=Cc3[nH][nH]c(=O)c32)s1` (stereo unspecified), the growth is 94.2%.
Same read-out and setting: the figure for `COc1ccc(NC(=O)c2sc3nc(C)c(C(=O)CCc4cccc(OC)c4)cc3c2N)cc1` is 20.4%.
Same read-out and setting: the figure for `O=S(=O)(NCCCNc1nccc(-c2c(-c3cccc(O)c3)nc3occn23)n1)c1ccc(F)cc1` is 76.6%; for `CC(=O)N1c2ccccc2NC2=C(C(=O)N(Cc3ccccc3)C2(C)C)C1c1ccco1` (stereo unspecified) it is 23.3%; for `C#Cc1cccc(NC(=O)Nc2ccc(NC(=O)CCl)cc2)c1` it is -36.4% [8.25 µM] (active).
Still for that read-out and setting: the figure for `COc1cc(COC(=O)CCCCC[P+](c2ccccc2)(c2ccccc2)c2ccccc2)c(OC)c2c1OCO2` is 0.217% (active).
`Cc1c([N+](=O)[O-])cc(C(C)(C)C)cc1[N+](=O)[O-]`: the growth was 106%.
Same read-out and setting: for `Clc1nc(Cl)c2ncn(CC3(Cn4cnc5c(Cl)nc(Cl)nc54)COC3)c2n1` the value was -76.1% (active).
The same measure, in the same setting: for `COc1cc2nc(-c3ccc(C(F)(F)F)cc3)cc(OCCCN3CCC(O)CC3)c2cc1OC` the value was 10.9%; for `COc1cc(Nc2cc(O)c3c(=O)cc(-c4ccccc4)oc3c2)cc(OC)c1`, 17.3%; for `C[C@]12C[C@H]1CC[C@]1(C)[C@@H]2CC[C@@]23C[C@H](CC[C@H]21)[C@@](O)(CO)C3`, 63.3%.
Same read-out and setting: for `Cc1nc2sc(C(=O)Nc3ccccc3)c(N)c2cc1C(=O)c1ccc(C(F)(F)F)cc1` the value was 81.9%; for `N#CSCC1CC(O)(c2ccccc2)C(c2ccccc2)C(c2ccc(F)cc2)O1` (stereo unspecified), -3.15% (active).

The test system of the next assay is RPMI-8226 leukemia. The assay is described as above. Particulars: 10 µM unless noted.
For `CC1=CC[C@@H]2CC[C@]3(C)[C@H](CC[C@@H]4[C@@]5(C)CCCNC(C)(C)[C@@H]5CC[C@]43C)[C@H]2[C@@H]1C`, the growth is -32.8% (active).
Same read-out and setting: for `Fc1ccc(C2CC(c3cccc(Nc4ccncc4)c3)=NN2c2ccccc2)cc1` (stereo unspecified) the value was 1.2% (active); for `Cc1ccc(C(=O)Nc2ccccc2C(=O)N/N=C(\c2ccccc2)c2ccccn2)cc1`, 16%; for `COc1cc(/C=C/C(=O)c2c(C)oc3nc[nH]c(=O)c23)ccc1O`, 122%.
The same measure, in the same setting: the figure for `CS(=O)(=O)Nc1cc(-c2ccc3ncnc(Nc4ccc5[nH]ncc5c4)c3c2)cnc1Cl` is 102%.
As for `COc1ccc(-c2ncc(-c3ccccc3)[nH]2)cc1OC`, the growth was 89.5%.
Still for that read-out and setting: for `O=C1Nc2cc(-c3ccncc3)ccc2/C1=C/c1ccc[nH]1` the value was 81.8%.
The same measure, in the same setting: the figure for `Nc1c(C(=O)Nc2ccc(Cl)cc2)cc(-c2nc3ccccc3s2)c(=O)n1NS(=O)(=O)c1ccc(Cl)cc1` is 92.6%; for `CCOc1cc(CNc2ccc(N3CCOCC3)c(C(=O)O)c2)ccc1OC` it is 100%.
On the same count and under the same terms, the figure for `Cc1ccc(C2CC(c3cccc(Nc4ccncc4)c3)=NN2c2cc(Cl)cc(Cl)c2)cc1` (stereo unspecified) is 16.1%; for `COc1ccc(/C(C)=N/NC(=O)CSc2nc3ccccc3c(=O)n2Cc2ccc(S(N)(=O)=O)cc2)c(OC)c1` it is 116%.
Consider `COc1ccc(C(=O)c2cc(C)c(OC)c(C)c2)c(OC)c1N(C(=O)C(Cl)Cl)C(=O)C(Cl)Cl`, for which the growth is 19.9%.
Regarding `Cc1ccccc1-c1cc(Cc2ccc(F)cc2)c(=O)[nH]n1`, the growth is 50.9%.
Still for that read-out and setting: for `CCCC1C(C(=O)OCC)=C(N)Oc2cc(O)ccc21` (stereo unspecified) the value was 98.5%; for `COc1c(Cl)cc(Cl)c2ccc(C=C3C(=O)N(C)C(=O)N(C)C3=O)nc12`, 102%.
On the same count and under the same terms, the figure for `O=C1Nc2ccccc2/C1=N/c1nc(-c2ccc(Cl)cc2)cs1` is 39.3%; for `COC(=O)Nc1nc2ccc(C(=O)c3cccc(I)c3)cc2[nH]1` it is 7.16% (active); for `O=C(Nc1ccc(Nc2ncccn2)cc1)NC1C=c2ccccc2=CC1` (stereo unspecified) it is 100%.
Consider `CNC(=O)c1c(NC(=O)c2ccc(C(C)C)cc2)sc2c(CN(C)C)c(O)ccc12`, for which the growth was 22.5%.
Still for that read-out and setting: the figure for `COc1ccc(Cc2nc3cc(OC)c(OC)cc3c(=O)[nH]2)cc1` is 52.6%; for `O=C1c2cccnc2C(=O)c2nc3cc(N4CCN(C5CC5)CC4)ccc3nc21` it is 25.3%; for `CCOC(=O)N1CCN(CCCCl)CC1` it is 114%.
Regarding `O=C(OCc1nc2nc(Cl)nc(N3CCOCC3)c2[nH]1)n1ccnc1`, the growth was -35.7% (active).
The same measure, in the same setting: the figure for `COc1ccc(C(=O)c2cc3c(N)c(C(=O)Nc4cccc(Cl)c4C)sc3nc2C)cc1` is 1.21% (active).
Same read-out and setting: the figure for `O=C(OC(OC(=O)c1cc(Cl)cc(Cl)c1)c1cccc2ccccc12)c1ccccc1` (stereo unspecified) is 98%; for `CN(Cc1ccccc1)c1nc(Cl)c(C2CC(c3ccc(Cl)cc3)=Cc3[nH][nH]c(=O)c32)s1` (stereo unspecified) it is 92.5%; for `COc1ccc(NC(=O)c2sc3nc(C)c(C(=O)CCc4cccc(OC)c4)cc3c2N)cc1` it is 45.7%.
Same read-out and setting: the figure for `O=S(=O)(NCCCNc1nccc(-c2c(-c3cccc(O)c3)nc3occn23)n1)c1ccc(F)cc1` is 77%; for `CC(=O)N1c2ccccc2NC2=C(C(=O)N(Cc3ccccc3)C2(C)C)C1c1ccco1` (stereo unspecified) it is 23.4%.
Consider `C#Cc1cccc(NC(=O)Nc2ccc(NC(=O)CCl)cc2)c1`, for which the growth is -37.1% [8.25 µM] (active).
The same measure, in the same setting: the figure for `COc1cc(COC(=O)CCCCC[P+](c2ccccc2)(c2ccccc2)c2ccccc2)c(OC)c2c1OCO2` is -23.1% (active); for `Cc1c([N+](=O)[O-])cc(C(C)(C)C)cc1[N+](=O)[O-]` it is 112%.
The same measure, in the same setting: for `Clc1nc(Cl)c2ncn(CC3(Cn4cnc5c(Cl)nc(Cl)nc54)COC3)c2n1` the value was -63.5% (active); for `COc1cc2nc(-c3ccc(C(F)(F)F)cc3)cc(OCCCN3CCC(O)CC3)c2cc1OC`, 9.93% (active).
Still for that read-out and setting: the figure for `COc1cc(Nc2cc(O)c3c(=O)cc(-c4ccccc4)oc3c2)cc(OC)c1` is 17.1%.
Turning to `C[C@]12C[C@H]1CC[C@]1(C)[C@@H]2CC[C@@]23C[C@H](CC[C@H]21)[C@@](O)(CO)C3`, the growth was 95%.
Same read-out and setting: the figure for `Cc1nc2sc(C(=O)Nc3ccccc3)c(N)c2cc1C(=O)c1ccc(C(F)(F)F)cc1` is 102%; for `N#CSCC1CC(O)(c2ccccc2)C(c2ccccc2)C(c2ccc(F)cc2)O1` (stereo unspecified) it is 12.4%.

(Values after PubChem BioAssay (NCI).)
